High-throughput results (PubChem)
Shown are actives, neighbours in structure and some others; about 12% of the full set was active somewhere.
Sfp PPTase inh = qHTS Assay for Inhibitors of Bacillus subtilis Sfp phosphopantetheinyl transferase (PPTase); Biochemical Sfp PPTase activity, qHTS; Potency, µM, for the others: largest response in the series, negative = inhibition, most hits filed as inhibitors; hit rate 3.5% among 310,000;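 further: the enzyme is Sfp with the accession as filed and its product quenches rhodamine fluorescence; 0% = enzyme reaction without inhibitor and -100% = no enzyme wells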
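Fluorescence-quenching assay: 15 nM Sfp-PPTase preincubated 15 min at room temperature with compound, then 5 uM rhodamine-CoA and 12.5 uM BHQ-2-labelled YbbR peptide added. Fluorescence (ex 525/em 598 nm) read at start and after 30 min; difference gives rate.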
JMJD2A Tudor = qHTS Assay for Inhibitors of JMJD2A-Tudor Domain. Lysine-specific demethylase 4A (Homo sapiens), O75164. AlphaScreen JMJD2A-Tudor / H3K4me3 peptide binding. Potency, µM (top dose mostly 114 µM), for inactives: at the top dose activity change, negative = inhibition, most hits filed as inhibitors. hit rate 4.4% among 390,000; further: on the % scale 0 is the no-effect control and ±100 the full control effect; nearly all actives have a fitted effect of over 50% in size
L3MBTL1 inh = qHTS Assay for the Inhibitors of L3MBTL1; Lethal(3)malignant brain tumor-like protein 1 (Homo sapiens), Q9Y468; hit rate 0.66% among 230,000; Potency, µM (highest dose often 57.1 µM), without a hit: top-dose activity, negative = inhibition, actives largely listed as inhibitors; AlphaScreen L3MBTL1–H3K9me1 peptide binding; further: on the % scale 0 is the no-effect control and ±100 the full control effect; nearly all actives have a fitted effect of over 60% in size
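AlphaScreen assay: L3MBTL1 (50 nM final) was preincubated 30 min at room temperature with biotinylated H3(1-15)K9me1 peptide (75 nM final), then 30 min with library compounds; streptavidin donor and nickel chelate acceptor beads (10 ug/mL final) added, 30 min dark.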
G9a inh = qHTS Assay for Inhibitors of Histone Lysine Methyltransferase G9a; Histone-lysine N-methyltransferase EHMT2 (Homo sapiens), Q96KQ7; G9a H3K9 monomethylation, AlphaScreen, 2 h; Potency, µM (doses to about 102 µM), without a hit: at the top dose activity, negative = inhibition, actives largely listed as inhibitors; hit rate 8.8% among 350,000; AID 504332, 2011; further: on the % scale 0 is the no-effect control and ±100 the full control effect; nearly all actives have a fitted effect of over 75% in size
Target sequence (Q96KQ7 913-1193 limits assumed): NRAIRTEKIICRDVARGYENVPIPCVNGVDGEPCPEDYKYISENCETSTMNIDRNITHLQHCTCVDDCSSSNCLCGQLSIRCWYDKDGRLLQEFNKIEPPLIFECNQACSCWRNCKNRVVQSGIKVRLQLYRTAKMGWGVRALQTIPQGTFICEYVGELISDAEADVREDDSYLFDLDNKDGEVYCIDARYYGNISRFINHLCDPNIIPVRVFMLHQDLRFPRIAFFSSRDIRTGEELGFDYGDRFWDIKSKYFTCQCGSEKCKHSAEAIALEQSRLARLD
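Enzyme 20 nM + cpd, 15 min RT; add b-H3K9 pep 500 nM / SAM 20 uM; 2 h RT; anti-H3K9me1 Ab 0.5 ug/mL + SA donor / anti-rabbit acceptor beads 20 ug/mL each, 10 min; AlphaScreen read.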
BAZ2B block = qHTS Assay for Inhibitors of BAZ2B. Potency, µM (doses to about 114 µM), for inactives: at the highest dose activity change, negative = inhibition, most hits filed as inhibitors. AlphaScreen BAZ2B-H3K14Ac peptide displacement. hit rate 4.4% among 360,000; further: on the % scale 0 is the no-effect control and ±100 the full control effect; nearly all actives have a fitted effect of over 60% in size
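Complex of BAZ2B and biotin-H3K14Ac (50 nM apiece) forms over 30 min at RT, then faces library compounds up to 110 uM for another 30 min; AlphaScreen beads added, 20 min dark incubation, luminescence read.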
HP1b binding inh = HTS for Inhibitors of HP1-beta Chromodomain Interactions with Methylated Histone Tails | AlphaScreen HP1-beta / biotin-H3K9me3 peptide binding | Potency, µM (doses to about 114 µM), without a hit: at the highest dose activity change, negative = inhibition, hits mostly inhibitors | hit rate 0.56% among 390,000 | AID 540317, 2011; further: nearly all actives have a fitted effect of over 70% in size
Target sequence (P83916 whole entry, looked up): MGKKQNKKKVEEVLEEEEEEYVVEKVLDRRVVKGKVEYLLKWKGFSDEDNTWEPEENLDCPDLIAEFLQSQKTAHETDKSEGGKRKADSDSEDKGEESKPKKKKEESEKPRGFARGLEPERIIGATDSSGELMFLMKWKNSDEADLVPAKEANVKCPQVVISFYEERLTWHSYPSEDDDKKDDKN
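Compound inhibition of the preformed complex between 50 nM HP1-beta and 50 nM biotinylated H3K9me3 peptide was read by AlphaScreen. Buffer was PBS pH 7.4 with 0.01% Tween-20. Incubations ran 30 min at room temperature, with 10 ug/mL donor/acceptor beads.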
Active calls of the source: *; ? = inconclusive; · = not tested or not shown; ! = not confirmed by another sample; [ ] = dose if it differs, or a comment. The call rests on the fitted dose curve; in most records, active means well fitted curve in the direction sought with a large enough effect; inconclusive means small, poorly fitted or top-dose-only effect, or another doubt; inactive means no such curve, though single readings can be large; an effect the other way counts as inactive or inconclusive. Potency means the concentration at half of the fitted maximal effect.

SMILES | Sfp PPTase inh | JMJD2A Tudor | L3MBTL1 inh | G9a inh | BAZ2B block | HP1b binding inh
CC1(C)CC(=O)c2cc(NC(=O)c3ccccc3)c(=O)oc2C1 | 9% | 79µM* | -4% | -22% | -1% | 6%
Cc1ccc(S(=O)(=O)N2CCN(c3nc(C(N)=O)nc4ccccc34)CC2)cc1 | · | -9% | · | · | · | 36%
Cc1ccc(C)c(NC(=O)Cn2ncc3c([nH]c4ccccc43)c2=O)c1 | · | -5% | · | 0%[59 µM] | 3% | 18%
Nc1nc(N)c2ncc(C(=O)CCc3ccccc3)nc2n1 | 0% | 14µM* | -11% | 40µM* | ? | -26%
CO[C@H]1COC(=O)C/C=C\[C@H](C)[C@@H](NS(=O)(=O)c2ccc(C)cc2)COC(=O)C/C=C\[C@@H]1C | 12% | · | · | · | · | ·
N#Cc1ccc(C[C@H](C(=O)O)N2C(=O)c3ccc(C(=O)O)cc3C2=O)cc1 | 20% | -27% | 13% | -5%[12.7 µM] | -5% | ·
CCN(c1cc(C)cc(C)c1)S(=O)(=O)c1nnc(NC(=O)c2cccs2)s1 | · | -27% | · | -28%[59 µM] | -5% | 4%
CC(C)(C)c1ccc(OCC(=O)NCC2(N3CCOCC3)CCCCC2)cc1 | · | -5% | · | 4%[59 µM] | -17% | 54%
CCc1ccccc1Nc1nc(-c2cccnc2)cs1 | -17% | -31% | -3% | · | ? | -7%
[O-][N+](=Nc1ccccc1)c1ccccc1 | 0% | · | · | 31%[59 µM] | · | ·
O=S(=O)(N/N=C/c1ccc(Cl)cc1)c1ccc(Cc2ncc(C(F)(F)F)cc2Cl)s1 | 17% | ? | · | 28µM* | -33% | -24%
CN1CCC(=NNC(=O)C(=O)Nc2cccc(Br)c2)CC1 | 12% | 22µM* | · | -5%[59 µM] | -27% | 5%
Oc1c(C(c2ccccc2Cl)N2CCCC2)sc2nc(-c3ccco3)nn12 (stereo unspecified) | · | -23% | · | -22%[59 µM] | ? | 9%
S=C1NNC2(NN1)C1CC3CC(C1)CC2C3 | -3% | ? | -5% | 8.9µM* | -31% | 22%
O=C(c1ccco1)N1CCN(C(c2ccccc2)c2nnnn2Cc2cccs2)CC1 (stereo unspecified) | 79µM* | -27% | -5% | ? | ? | 9%
COc1cc(/C=N/Nc2ccccn2)ccc1O | ? | -11% | -17% | ? | -31% | 25%
COc1ccc(Nc2nc(N)nc(CN3CCc4ccccc4C3)n2)cc1 | 15% | ? | -30% | ? | 50µM* | 16%
COc1ccc(N(CC(=O)NCc2ccco2)S(C)(=O)=O)cc1 | 9% | -11% | 1% | ? | -2% | 26%
Cc1ccc2oc(-c3cc(NC(=O)Cc4ccccc4)ccc3Cl)nc2c1 | · | -4% | · | -32%[59 µM] | 0% | 21%
CCC(Sc1nc2c(sc3ccccc32)c(=O)n1CCCC(=O)NC1CCCC1)C(=O)Nc1cccc(OC)c1 (stereo unspecified) | · | 0% | · | 19%[59 µM] | 27% | 65%
CCCCOc1ccc(S(=O)(=O)N2CCN(c3ccccc3OCC)CC2)cc1 | · | -4% | · | 36%[59 µM] | 47% | 83%
NCCSC1CC(=O)N(Cc2ccc(F)cc2)C1=O (stereo unspecified) | 6% | 2% | 8% | 40µM* | -5% | 36%
CC1=C(/C=C/C(C)=C/C=C/C(C)=C/C(=O)O)C(C)(C)CCC1 | ? | -20% | 3% | 50µM*! | ? | 25%
Cc1ccc2cc(/C=N/NC(=O)c3ccc(F)cc3)c(Cl)nc2c1 | -1% | -20% | · | 67%[59 µM] | -8% | 13%
